Assay results: the supplement of paper PMC10127200
Where a name gives a salt, the structure may show the parent alone.

Tested on: A549
Test: Euclidean distance of Cell Painting phenotypic profile (signed KS, 77 features) to DMSO centroid (dimensionless distance); 5 or 10 uM (library dependent); higher = stronger phenotypic change vs DMSO (phenoactivity)
Settings: 48 h
Summary of the method: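 Harmony extracted 77 features from 20X confocal images (9 fields/well) of stained cells, scoring each as a signed Kolmogorov-Smirnov statistic against same-plate vehicle wells. The cells, five cancer lines and a healthy fibroblast line, had received library compounds for 48 h at 10 or 5 uM depending on library, with 0.1% DMSO final. Phenoactivity is the Euclidean distance from each plate-position-corrected, correlation-weighted, top-dose replicate-averaged profile to the median vehicle profile.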

Structure (SMILES) | Euclidean distance
COc1cc([C@@H]2c3cc4c(cc3[C@@H](O[C@@H]3O[C@@H]5CO[C@@H](C)O[C@H]5[C@H](O)[C@H]3O)[C@H]3COC(=O)[C@H]23)OCO4)cc(OC)c1O [Etoposide] | 2.57
O=C(c1ccc(F)c(F)c1Nc1ccc(I)cc1F)N1CC(O)([C@@H]2CCCCN2)C1 [Cobimetinib (GDC-0973. RG7420)] | 2.56
Cc1c(F)cccc1NC(=O)Nc1ccc(Cl)c(S(=O)(=O)[C@H]2CCCNC2)c1O | 0.479
Nc1nc2[nH]cc(CCc3ccc(C(=O)N[C@@H](CCC(=O)O)C(=O)O)cc3)c2c(=O)[nH]1 [Pemetrexed] | 2.69
COc1ccccc1N1CCN(CCN2C(=O)CC3(CCCC3)CC2=O)CC1 | 1.72
CC[C@H]1OC(=O)[C@@](C)(F)C(=O)[C@H](C)[C@@H](O[C@@H]2O[C@H](C)C[C@H](N(C)C)[C@H]2O)[C@](C)(OC)C[C@@H](C)C(=O)[C@H](C)[C@H]2N(CCCCn3cc(-c4cccc(N)c4)nn3)C(=O)O[C@]12C [Solithromycin] | 1.89
C[C@]12CC[C@@H]3c4ccc(O)cc4CC[C@H]3[C@@H]1CCC2=O [Estrone] | 0.907
Oc1c2ccccc2c2c3c(cccc13)N=N2 | 1.08
C=C1/C(=C\C=C2/CCC[C@]3(C)[C@@H]([C@H](C)CCCC(C)(C)O)CC[C@@H]23)C[C@@H](O)C[C@@H]1O [Calcitriol] | 1.1
Cc1c(-c2cnccn2)ssc1=S [Oltipraz] | 0.941
Cc1c(Nc2ncccc2C(=O)O)cccc1C(F)(F)F [Flunixin Meglumin] | 0.853
CO/N=C(\C(=O)N[C@@H]1C(=O)N2C(C(=O)O)=C(COC(C)=O)CS[C@H]12)c1csc(N)n1 [Cefotaxime sodium] | 0.485
c1coc(CNc2ncnc3[nH]cnc23)c1 [Kinetin] | 1.02
CC[C@]1(O)C[C@H]2CN(CCc3c([nH]c4ccccc34)[C@@](C(=O)OC)(c3cc4c(cc3OC)N(C=O)[C@H]3[C@@](O)(C(=O)OC)[C@H](OC(C)=O)[C@]5(CC)C=CCN6CC[C@]43[C@@H]65)C2)C1 [Vincristine] | 2.61
Nc1ncnc2c1ncn2[C@@H]1O[C@H](CO)[C@@H](O)[C@@H]1O [Vidarabine monohydrate] | 1.22
COCCCN1CCC(NC(=O)c2cc(Cl)c(N)c3c2OCC3)CC1 [Prucalopride Succinat] | 0.777
OC(CCCN1CCCCC1)(c1ccccc1)c1ccccc1 [Diphenidol HCl] | 0.66

Structure (SMILES) | Euclidean distance
CN(C)CC/C=C1/c2ccccc2COc2ccc(CC(=O)O)cc21 [Olopatadine HCl] | 0.745
NC(=O)c1cnccn1 [Pyrazinamide] | 1.35
CC(C)NCC(O)c1ccc(O)c(O)c1 (stereo not drawn) [Isoproterenol sulfate dihydrate] | 0.632
Cc1cc(F)c(Nc2ncnc3cc(OCc4ccccc4)ccc23)cc1O | 0.984
CCCCCCCCCC(=O)CC(O)S(=O)(=O)O (stereo not drawn) [Sodium Houttuyfonate] | 0.727
Oc1c(Br)cc(Br)c2cccnc12 [Broxyquinoline] | 0.988
Nc1ccn([C@H]2CC[C@@H](CO)O2)c(=O)n1 [Zalcitabine] | 0.768
Cc1cccc(-c2[nH]c(C(C)(C)C)nc2-c2ccc3nccnc3c2)n1 | 1.18
O=C(CCCCCN1C(=O)c2cccc3cccc(c23)C1=O)NO [Scriptaid] | 3.02
C[C@]12CCC3=C4CCC(=O)C=C4CC[C@H]3[C@@H]1CC[C@@]2(O)CC#N [Dienogest] | 0.862
O=C(O)[C@@H](S)[C@@H](S)C(=O)O [Succimer] | 1.41
Cc1c(-c2ccc(O)cc2)n(Cc2ccc(OCCN3CCCCCC3)cc2)c2ccc(O)cc12 [Bazedoxifene HCl] | 4.91
Nc1ccn([C@@H]2O[C@H](CO)[C@@H](O)[C@@H]2O)c(=O)n1 [Cytarabine] | 2.79
COc1cnc(NS(=O)(=O)c2ccc(N)cc2)nc1 [Sulfameter] | 1.11
CC(C)c1ccc2oc3nc(N)c(C(=O)O)cc3c(=O)c2c1 [Amlexanox] | 0.9
CCCN1C[C@H](C)[C@@H](O)[C@](C)(O)[C@@H](CC)OC(=O)[C@H](C)[C@@H](O[C@H]2C[C@@](C)(OC)[C@@H](O)[C@H](C)O2)[C@H](C)[C@@H](O[C@@H]2O[C@H](C)C[C@H](N(C)C)[C@H]2O)[C@](C)(O)C[C@H]1C [Gamithromycin] | 1.03
